p53 reactivation: mutant p53 re-activation in reporter cells; H1299 p53-A138V BP100-luciferase reporter, luminescence, 24 h; Potency, µM (highest dose often 92.2 µM), usual class: activators; actives 0.063% (n = 320,000); AID 504706; note: nearly all actives have a fitted effect of over 45% in size
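p53-null H1299 cells stably carrying temperature-sensitive p53-A138V and a BP100-luciferase reporter were pinned with compounds (4-point, 1:5 series) and held 24 hrs at 37 deg C. Luminescence was read 10 min after detection reagent.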
ELG1 genotoxic: induces genotoxicity in HEK293T cells with luciferase-tagged ELG1; HEK293T ELG1-luciferase reporter, luminescence, 16 h; Potency, µM (highest dose often 46 µM), actives largely listed as activators; actives 1.3% (n = 330,000); note: nearly all actives have a fitted effect of over 60% in size
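Cells (2,000/well) expressing the ELG1-luciferase fusion are dosed by pin tool and kept 16 hr at 37 °C, 5% CO2. Signal comes from ONE-Glo luciferase reagent after 30 min at room temperature.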
SMN2 splice enh: enhancers of SMN2 splice variant expression; HEK293 SMN2-luciferase splicing reporter, luminescence, 30-36 h; Potency, µM (highest dose often 46.1 µM), hits mostly activators; actives 2.8% (n = 210,000); note: nearly all actives have a fitted effect of over 55% in size
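HEK293 cells carry an SMN2 […]–luciferase reporter in which exon 7 inclusion puts luciferase in frame. Cells were plated 10-12 h before compound addition, then incubated 30-36 h at 37C. ONE-Glo luminescence was read; sodium butyrate at 4.5 mM final served as control.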
NPC1 promoter act: activators of NPC1 promoter. Potency, µM (titrated, usually from 9.22 µM), hits mostly activators. actives 2.4% (n = 320,000). Huh7 NPC1 promoter luciferase reporter, 24 h. AID 485313; note: nearly all actives have a fitted effect of over 60% in size
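Compounds in DMSO were transferred onto Huh7 NPC1-luciferase reporter cells pre-incubated 2 h; after 24 h at 37 °C, Amplite reagent was dispensed and luminescence recorded 10 min later.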
FLuc modulator: firefly luciferase modulation, counter-screen for miR-21 project; actives 6.9% (n = 360,000); purified FLuc, Km substrates, luminescence inhibition; P08659; Potency, µM (series often up to 57.5 µM), usual class: inhibitors; note: nearly all actives have a fitted effect of over 55% in size
Target sequence (P08659 whole entry, looked up): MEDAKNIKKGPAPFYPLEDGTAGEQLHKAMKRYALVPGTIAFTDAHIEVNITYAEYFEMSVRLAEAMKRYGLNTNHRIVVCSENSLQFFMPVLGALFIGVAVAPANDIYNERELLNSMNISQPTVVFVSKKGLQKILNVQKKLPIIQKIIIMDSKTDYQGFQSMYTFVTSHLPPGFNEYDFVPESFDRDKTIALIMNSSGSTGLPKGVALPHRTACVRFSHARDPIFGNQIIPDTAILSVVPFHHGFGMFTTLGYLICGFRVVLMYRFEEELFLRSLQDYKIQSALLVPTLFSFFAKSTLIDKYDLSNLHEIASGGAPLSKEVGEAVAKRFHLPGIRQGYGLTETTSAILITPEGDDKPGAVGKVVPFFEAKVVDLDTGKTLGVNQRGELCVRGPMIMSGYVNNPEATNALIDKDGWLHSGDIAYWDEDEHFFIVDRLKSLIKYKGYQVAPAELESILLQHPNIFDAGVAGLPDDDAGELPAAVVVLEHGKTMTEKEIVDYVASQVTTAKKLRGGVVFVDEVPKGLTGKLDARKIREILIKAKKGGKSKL
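Biochemical qHTS of compounds, final roughly 60 µM downward over six points, against 10 nM purified firefly luciferase using Km concentrations of substrates (10 uM D-luciferin, 10 uM ATP) in Tris acetate pH 7.5 buffer; luminescence output.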
Rab9 prom act: activates the Rab9 promoter. Huh7 Rab9 promoter-luciferase reporter, luminescence, 24 h. Potency, µM (titrated, usually from 9.22 µM), actives largely listed as activators. actives 2.8% (n = 320,000); note: nearly all actives have a fitted effect of over 60% in size
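Promoter activation is measured as luciferase luminescence in Huh7 cells stably transfected with a Rab9 promoter–luciferase construct, following 24 h compound exposure at 37 °C and 10 min reagent incubation at ambient temperature.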
Hits are given with their value; n = inactive; u = inconclusive; x = not tested or not shown; [ ] = remark or other dose. The list is not random: actives were taken first. Their share in the collection is about 7.3%. Calls come from the whole dose curve; as a rule, active = well fitted curve in the direction sought with a large enough effect; inconclusive = small, poorly fitted or top-dose-only effect, or another doubt; inactive = no such curve, though single readings can be large; an effect the other way counts as inactive or inconclusive.

SMILES	p53 reactivation	ELG1 genotoxic	SMN2 splice enh	NPC1 promoter act	FLuc modulator	Rab9 prom act
COc1cccc(NS(=O)(=O)c2ccc3[nH]cc(C(=O)NC4CCCCC4)c(=O)c3c2)c1	x	x	n	x	u	x
O=C(c1ccc(-c2cccc(Cl)c2Cl)o1)N1CCOCC1	n	u	11.2µM	u	u	1.26µM
CSc1ncccc1-c1nc2ccccc2[nH]1	n	n	n	n	21µM	n
Cc1ccc(CSc2nc3ccsc3c(=O)n2Cc2ccccn2)cc1	n	n	n	n	n	n
CCCc1cc(=O)n2[nH]c(-c3cccc(Br)c3)cc2n1	n	u	x	2.82µM	5.36µM	u
O=C(CSc1nnc(-c2ccccc2O)o1)N1CCOCC1	u	u	x	u	u	3.2µM
Cc1ccc(S(=O)(=O)N2CCN(c3ccccc3)CC2)s1	n	n	x	x	x	x
Cc1cc(C)nc(NC(=O)c2cccc(Cl)c2)n1	n	n	x	n	n	n
O=C(Nc1ccc(OCC(=O)N2CCOCC2)cc1)c1ccccc1F	n	n	x	n	4.78µM	n
Cc1ccc2[nH]c(-c3cccc(N)c3)cc2c1	u	2.3µM	14µM	1.8µM	4.8µM	2.2µM
COc1ccc2c(c1)CCc1cnc(N)nc1-2	n	n	x	n	u	n
CSCC[C@H](NC(=O)Cc1c(C)c2cc3c4c(oc3cc2oc1=O)CCCC4)C(=O)O	n	n	x	n	11µM	n
Cc1cccc(C(=O)Nc2cccnc2Cl)c1	n	n	x	n	u	n
Clc1ccccc1-c1nc2ccccc2[nH]1	n	u	x	2.8µM	8.5µM	2µM
Cc1cccc(OCCOCCSc2ncccn2)c1	u	u	n	n	n	n
Cc1ccccc1NC(=O)c1c(NC(=O)C(F)(F)F)sc2c1CCCCC2	x	x	n	x	11µM	x
Cc1cc(/C=C2\NC(=S)NC2=O)c(C)n1-c1cccnc1	n	n	x	n	9.53µM	u
O=C(NCCc1ccc(F)cc1)c1ccc([N+](=O)[O-])cc1	n	u	11.2µM	2.51µM	15.1µM	3.16µM
O=C(Nc1ccc2ccccc2n1)c1ccccc1Cl	u	u	x	0.71µM	1.3µM	0.56µM
COc1ccc(C(=O)Nc2ccc(S(=O)(=O)Nc3onc(C)c3C)cc2)cc1	n	n	n	n	21.3µM	n
N/C(=N\OC(=O)CCCN1C(=O)c2ccccc2C1=O)c1ccccn1	n	n	n	n	n	u
CCc1nnc(NC(=O)c2cc(=O)c3cc(C)ccc3o2)s1	x	x	n	x	u	x
c1ccc(-c2noc(-c3ccc4c(c3)OCO4)n2)nc1	n	u	0.501µM	u	0.239µM	u
CC(=O)Nc1ccc(C)c([N+](=O)[O-])c1	n	n	x	n	n	n
O=C(Nc1ccc(Cc2ccncc2)cc1)c1ccc(Br)o1	n	n	n	n	u	n
SMILES	p53 reactivation	ELG1 genotoxic	SMN2 splice enh	NPC1 promoter act	FLuc modulator	Rab9 prom act
CC(=O)Nc1ccc(S(=O)(=O)Nc2cccc(-c3csc(C)n3)c2)cc1	n	n	x	n	n	n
Cc1ccc(Cl)c2c1=NC(=O)C=2c1[nH]c(=S)[nH]c1O	n	n	n	n	19µM	n
Cc1nn(-c2ccc(N3CCOCC3)nn2)c(C)c1CCC(=O)Nc1ccc(F)cc1	n	n	x	n	u	n
O=C(O)c1ccc(CSc2nnc(-c3ccc(Cl)cc3)o2)cc1	n	n	x	n	17µM	n
COc1ccc2nc(N3CCCCC3)c(/C=C3\SC(=S)NC3=O)cc2c1	n	n	x	n	17µM	n
CCOc1ccc(N2CC(C(=O)NCc3ccc(F)cc3)CC2=O)cc1 (configuration not stated)	n	n	n	n	n	n
CCOC(=O)Nc1ccc2nc(N3CCCCCC3)sc2c1	u	10.3µM	x	u	7.57µM	u
CCOC(=O)c1cnc(SCC(=O)c2ccc(Cl)cc2)nc1N	n	u	n	n	n	n
Cc1ccc(-c2cc(C(=O)Nc3nccs3)c3ccccc3n2)c(C)c1	n	n	n	n	n	n
O=C(CSc1ncnc2ccccc12)Nc1ccc2c(c1)OCCO2	n	n	n	n	17µM	n

Source: PubChem (National Center for Advancing Translational Sciences (NCATS))
